According to PubChem BioAssay:
Records with an inconclusive call do not appear. Active and inactive are the calls of the source.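 Rule for the calls, unless noted: active = inhibition above the screen-wide mean plus 3 SD, about 51%; inactive = the rest.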

What was measured:
[1] = yeast TOR pathway RPL19A-GFP modulators, primary screen, cell-based, S. cerevisiae, multiplex flow cytometry (AID 1862; in the data active = percent of DMSO control GFP below about 86%;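 note: lower values mimic rapamycin by blocking the RPL19A rise seen in DMSO cells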); details: S. cerevisiae RPL19A-GFP strain, flow cytometry fluorescence, 3 h; at 10 µM; stronger effect = lower value
[2] = modulators of CIT2-GFP expression in yeast, primary screen, S. cerevisiae, GFP fusion, multiplex flow cytometry (AID 1870;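 active = percent response above a set limit, the screen-wide mean plus 3 SD, cut at about 130% in these data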;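 note: barcoded CIT2-GFP strain pooled with four other GFP strains with rapamycin as positive control; median GFP fluorescence per well over plate mean of DMSO wells so 100% = DMSO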); details: 3 h, at 10 µM, stronger effect = higher value
[3] = modulators of LAP4-GFP expression in yeast, primary screen, S. cerevisiae, multiplex flow cytometry (AID 1873;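 active = GFP signal, as percent of the solvent control, above the screen mean plus 3 SD, about 149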); details: 3 h, at 10 µM, stronger effect = higher value
[4] = modulators of AGP1-GFP expression in yeast TOR pathway, primary screen, cell-based, multiplex flow cytometry, S. cerevisiae (AID 1887;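 active = GFP signal above the screen-wide mean plus 3 SD, that is over about 124.5% of the solvent control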;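 note: AGP1-GFP fusion strain of S. cerevisiae within a five-strain barcoded multiplex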); details: 3 h, at 10 µM, stronger effect = higher value
[5] = inhibitors of CD8+ T cell-vesicle binding, pilot screen, LFA-1/ICAM-1 modulator project, MLPCN validation set, flow cytometry (AID 2523;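 active = response below a set limit, under 55% cells CD8-positive and vesicle-bound, and CD8 cells' 90th-percentile brightness under 279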;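 for vesicle binding response: mean PE anti-B7-1 fluorescence of CD8+ cells relative to row control; 100% = QL9-loaded vesicles with DMSO vehicle in the same plate row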); details: 2C mouse CD8+ T cells, at 7 µM, stronger effect = lower value; double positive events: measured here: CD8+/vesicle+ event percentage
[6] = target: Integrin beta-1 (Homo sapiens) + Integrin alpha-4 (Homo sapiens) (UniProt P13612+P05556); assay: inhibition of HUTS-21 binding to VLA-4, pilot screen, VLA-4 allosteric modulator project, U937 cells, HUTS-21 mAb, flow cytometry, validation set (AID 2674;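 active = inhibition above 50%, about 3 SD of the validation set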;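 note: antibody binding induced by the VLA-4 ligand LDV present at three times its Kd; 0% = LDV ligand with antibody and no compound and 100% = antibody without LDV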); details: HUTS-21 LIBS mAb binding, at 6.7 µM, stronger effect = higher value, binding induced by LDV ligand
[7] = superoxide lowering in aged yeast cells, pilot screen, validation compound set (AID 2706;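 active = superoxide response below 65% of plate, a cut near 3 SD across the whole screen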;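 note: yeast exposed to compound for one week at 30 degrees C before staining; 100% = mean of all compound wells on the same plate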); details: S. cerevisiae aging, superoxide DHE fluorescence; at 10 µM, stronger effect = lower value
[8] = target: Beta-adrenergic receptor kinase 1 (Homo sapiens) (UniProt P25098); assay: GRK2 binders displacing RNA aptamer, biochemical, validation, human GRK2, bead flow cytometry (AID 488806;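 active = aptamer binding inhibition above 30%, about 3 SD of noise from non-fluorescent compounds; inactive = inhibition at or below 30%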); details: bead-bound GRK2, FAM-aptamer displacement, at 10 µM, stronger effect = higher value
[9] = target: Beta-2 adrenergic receptor (Homo sapiens) (UniProt P07550); assay: beta2AR agonists driving receptor internalization, pilot screen, cell-based, FAP fluorogen, flow cytometry, validation set (AID 504459;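 active = percent response above 42, roughly 3 SD of non-fluorescent test compounds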;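 note: agonist-driven loss of surface beta2AR via internalization measured by FAP dye flow cytometry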); details: Am2.2-beta2AR cells, FAP surface receptor flow cytometry; at 10 µM; stronger effect = higher value
[10] = target: AP-2 complex subunit beta (Homo sapiens) (UniProt P63010); assay: inhibitors of arrestin peptide binding to AP2, pilot screen, biochemical, validation set, GST-AP2 beads, flow cytometry (AID 504541;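 active = inhibition above 54%, about 3 SD of non-fluorescent compounds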;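 note: AP2 carries R879A mutation and is captured from E. coli lysate; bead-bound FITC arrestin peptide fluorescence measuring arrestin peptide binding to AP2; 0% = DMSO wells and 100% = excess unlabeled arrestin peptide control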); details: FITC arrestin peptide, at 10 µM, stronger effect = higher value, AP2 beta2 appendage fragment, R879A mutant
[11] = yeast V-ATPase proton transport modulators, S. cerevisiae, pHLuorin, HTS validation (AID 504600; in the data active = response above about 15%;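 note: plate controls were DMSO for no effect and reference compound for full effect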); details: S. cerevisiae pHLuorin cytosolic pH, at 10 µM, stronger effect = higher value
[12] = system: anti-desmoglein-3 scFv antibody binding to human DSG3; assay: inhibitors of anti-DSG3 scFv binding to DSG3, pilot screen, biochemical, validation compound set, bead-based, flow cytometry (AID 588368;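 active = binding below the plate cutoff, the plate median minus 3 SD, with a reading above zero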;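 note: signal is the median channel fluorescence of bead-bound GFP antibody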); details: Protein G beads, DSG3-Fc, scFv-GFP binding, at 10 µM, stronger effect = lower value
[13] = inhibitors of fungal efflux pumps CDR1, CDR2, MDR1, pilot screen, validation compound set, multiplex, phenotypic (AID 588506;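 active = efflux inhibition above 0.42, the validation set average plus 4 SD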;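 note: Nile Red retained in cells so higher fluorescence means more efflux inhibition; 0 = negative control wells and 1 = enniatin B 25 µM full block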); details: S. cerevisiae pump-expressing triplex, Nile Red efflux flow cytometry; at 10 µM; stronger effect = higher value; the pumps come from Candida albicans
[14] = target: ATP-binding cassette sub-family B member 6 (Homo sapiens) (UniProt Q9NP58); assay: ABCB6 transporter inhibitors, pilot screen, K562-ABCB6 cells, flow cytometry, validation set (AID 588550); details: K562-ABCB6 porphyrin accumulation, 1 h, at 10 µM, stronger effect = higher value;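 note: 0% = DMSO wells and 100% = benzethonium chloride 70 µM positive control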
[15] = promoters of myeloid differentiation in arrested cells, primary screen, cell-based, GFP/MAC1 double positive, flow cytometry, validation set (AID 588685;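 active = differentiation response of at least 50%, scaled between solvent and reference control, from cells with both markers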;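 note: compound exposure lasts four days before antibody staining and flow analysis; 0% = DMSO wells and 100% = 5 µM fulvestrant positive control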); details: ER-HoxA9 marrow cells, stronger effect = higher value, normalized: vehicle 0, fulvestrant 100
[16] = modulators of MEP2-GFP levels in yeast, primary screen, S. cerevisiae, multiplex flow cytometry (AID 1867;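 active = GFP response, as percent of the DMSO control, above the screen-wide mean plus 3 SD, about 139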;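 note: median GFP channel fluorescence of barcode-gated MEP2-GFP cells measured by flow cytometry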); details: S. cerevisiae MEP2-GFP strain, 3 h, at 10 µM, stronger effect = higher value, 100% means same as DMSO wells

Sequence of AP-2 complex subunit beta (Homo sapiens) (P63010 whole entry, looked up, the tested form may be a part, one chain of several): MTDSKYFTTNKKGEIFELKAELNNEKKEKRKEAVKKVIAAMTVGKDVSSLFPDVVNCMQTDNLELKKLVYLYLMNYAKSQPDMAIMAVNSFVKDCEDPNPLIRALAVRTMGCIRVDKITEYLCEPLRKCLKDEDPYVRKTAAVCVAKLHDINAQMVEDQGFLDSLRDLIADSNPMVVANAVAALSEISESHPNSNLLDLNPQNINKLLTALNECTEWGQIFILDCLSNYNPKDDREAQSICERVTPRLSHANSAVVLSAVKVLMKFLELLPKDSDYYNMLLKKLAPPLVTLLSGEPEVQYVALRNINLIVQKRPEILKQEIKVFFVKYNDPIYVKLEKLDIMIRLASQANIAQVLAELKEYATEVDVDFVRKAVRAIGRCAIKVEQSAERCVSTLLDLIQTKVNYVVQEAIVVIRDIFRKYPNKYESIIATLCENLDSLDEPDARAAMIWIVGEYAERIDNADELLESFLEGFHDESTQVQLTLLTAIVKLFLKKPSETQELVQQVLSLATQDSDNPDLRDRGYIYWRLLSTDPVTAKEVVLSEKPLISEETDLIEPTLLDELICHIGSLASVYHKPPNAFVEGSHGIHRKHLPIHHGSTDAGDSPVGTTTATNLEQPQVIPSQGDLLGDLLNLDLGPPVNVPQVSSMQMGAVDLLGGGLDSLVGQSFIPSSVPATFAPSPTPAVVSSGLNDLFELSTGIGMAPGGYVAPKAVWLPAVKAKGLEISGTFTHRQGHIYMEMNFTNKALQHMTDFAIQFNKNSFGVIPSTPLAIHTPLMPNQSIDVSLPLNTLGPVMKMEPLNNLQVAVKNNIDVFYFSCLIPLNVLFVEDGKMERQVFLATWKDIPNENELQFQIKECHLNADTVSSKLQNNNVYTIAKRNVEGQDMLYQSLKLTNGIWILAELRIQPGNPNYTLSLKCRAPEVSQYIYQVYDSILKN
Sequence of Beta-2 adrenergic receptor (Homo sapiens) (P07550 whole entry, looked up): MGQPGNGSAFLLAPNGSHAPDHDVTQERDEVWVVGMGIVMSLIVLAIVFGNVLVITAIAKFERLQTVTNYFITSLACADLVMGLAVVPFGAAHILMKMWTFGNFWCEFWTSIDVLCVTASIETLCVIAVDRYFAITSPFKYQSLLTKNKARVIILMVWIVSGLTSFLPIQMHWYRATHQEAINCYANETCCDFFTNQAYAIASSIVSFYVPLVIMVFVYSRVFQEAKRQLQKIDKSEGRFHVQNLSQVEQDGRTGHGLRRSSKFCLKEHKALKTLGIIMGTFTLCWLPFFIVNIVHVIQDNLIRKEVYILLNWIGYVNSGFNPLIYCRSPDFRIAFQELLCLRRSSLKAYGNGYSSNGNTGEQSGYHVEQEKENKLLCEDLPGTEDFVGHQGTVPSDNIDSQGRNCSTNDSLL
Sequence of Beta-adrenergic receptor kinase 1 (Homo sapiens) (P25098 whole entry, looked up): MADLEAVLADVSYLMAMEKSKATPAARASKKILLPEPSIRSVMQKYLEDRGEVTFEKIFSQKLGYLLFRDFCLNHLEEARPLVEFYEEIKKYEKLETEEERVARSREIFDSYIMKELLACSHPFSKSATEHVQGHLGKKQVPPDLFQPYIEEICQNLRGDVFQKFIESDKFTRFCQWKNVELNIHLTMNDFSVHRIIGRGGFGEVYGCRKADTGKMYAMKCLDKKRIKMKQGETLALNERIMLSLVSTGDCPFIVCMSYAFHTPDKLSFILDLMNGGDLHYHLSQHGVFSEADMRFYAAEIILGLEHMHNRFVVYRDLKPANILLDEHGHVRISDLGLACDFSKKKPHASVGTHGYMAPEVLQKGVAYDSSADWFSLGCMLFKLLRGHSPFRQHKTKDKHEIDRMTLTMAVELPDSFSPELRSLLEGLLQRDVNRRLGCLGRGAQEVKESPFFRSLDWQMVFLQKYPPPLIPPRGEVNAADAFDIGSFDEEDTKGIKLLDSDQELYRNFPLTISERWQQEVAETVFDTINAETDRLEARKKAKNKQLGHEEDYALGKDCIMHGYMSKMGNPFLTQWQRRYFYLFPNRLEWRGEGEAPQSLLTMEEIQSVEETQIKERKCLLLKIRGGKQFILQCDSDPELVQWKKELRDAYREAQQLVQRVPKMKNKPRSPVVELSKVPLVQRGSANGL
Sequence of Integrin beta-1 (Homo sapiens) + Integrin alpha-4 (Homo sapiens) (P05556 whole entry, looked up): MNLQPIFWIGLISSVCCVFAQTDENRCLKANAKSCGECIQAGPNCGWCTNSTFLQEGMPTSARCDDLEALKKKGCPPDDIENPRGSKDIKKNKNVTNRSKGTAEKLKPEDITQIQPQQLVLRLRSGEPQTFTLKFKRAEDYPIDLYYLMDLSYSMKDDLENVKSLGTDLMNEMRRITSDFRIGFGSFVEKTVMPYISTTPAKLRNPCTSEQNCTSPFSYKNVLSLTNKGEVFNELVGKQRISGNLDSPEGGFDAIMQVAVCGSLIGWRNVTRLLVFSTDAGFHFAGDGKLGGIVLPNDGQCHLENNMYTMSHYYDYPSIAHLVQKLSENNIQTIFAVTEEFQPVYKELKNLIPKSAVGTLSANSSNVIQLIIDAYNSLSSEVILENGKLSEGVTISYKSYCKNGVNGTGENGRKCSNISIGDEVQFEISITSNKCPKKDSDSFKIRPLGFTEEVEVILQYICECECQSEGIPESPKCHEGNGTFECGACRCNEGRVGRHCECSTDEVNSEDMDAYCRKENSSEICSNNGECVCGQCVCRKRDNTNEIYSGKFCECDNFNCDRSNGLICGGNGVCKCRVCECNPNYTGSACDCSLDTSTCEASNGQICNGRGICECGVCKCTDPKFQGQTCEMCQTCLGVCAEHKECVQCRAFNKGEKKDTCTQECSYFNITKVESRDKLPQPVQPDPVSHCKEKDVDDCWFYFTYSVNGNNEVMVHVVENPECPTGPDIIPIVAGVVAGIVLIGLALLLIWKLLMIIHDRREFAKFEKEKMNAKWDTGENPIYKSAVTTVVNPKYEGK
Sequence of Integrin beta-1 (Homo sapiens) + Integrin alpha-4 (Homo sapiens) (P13612 whole entry, looked up): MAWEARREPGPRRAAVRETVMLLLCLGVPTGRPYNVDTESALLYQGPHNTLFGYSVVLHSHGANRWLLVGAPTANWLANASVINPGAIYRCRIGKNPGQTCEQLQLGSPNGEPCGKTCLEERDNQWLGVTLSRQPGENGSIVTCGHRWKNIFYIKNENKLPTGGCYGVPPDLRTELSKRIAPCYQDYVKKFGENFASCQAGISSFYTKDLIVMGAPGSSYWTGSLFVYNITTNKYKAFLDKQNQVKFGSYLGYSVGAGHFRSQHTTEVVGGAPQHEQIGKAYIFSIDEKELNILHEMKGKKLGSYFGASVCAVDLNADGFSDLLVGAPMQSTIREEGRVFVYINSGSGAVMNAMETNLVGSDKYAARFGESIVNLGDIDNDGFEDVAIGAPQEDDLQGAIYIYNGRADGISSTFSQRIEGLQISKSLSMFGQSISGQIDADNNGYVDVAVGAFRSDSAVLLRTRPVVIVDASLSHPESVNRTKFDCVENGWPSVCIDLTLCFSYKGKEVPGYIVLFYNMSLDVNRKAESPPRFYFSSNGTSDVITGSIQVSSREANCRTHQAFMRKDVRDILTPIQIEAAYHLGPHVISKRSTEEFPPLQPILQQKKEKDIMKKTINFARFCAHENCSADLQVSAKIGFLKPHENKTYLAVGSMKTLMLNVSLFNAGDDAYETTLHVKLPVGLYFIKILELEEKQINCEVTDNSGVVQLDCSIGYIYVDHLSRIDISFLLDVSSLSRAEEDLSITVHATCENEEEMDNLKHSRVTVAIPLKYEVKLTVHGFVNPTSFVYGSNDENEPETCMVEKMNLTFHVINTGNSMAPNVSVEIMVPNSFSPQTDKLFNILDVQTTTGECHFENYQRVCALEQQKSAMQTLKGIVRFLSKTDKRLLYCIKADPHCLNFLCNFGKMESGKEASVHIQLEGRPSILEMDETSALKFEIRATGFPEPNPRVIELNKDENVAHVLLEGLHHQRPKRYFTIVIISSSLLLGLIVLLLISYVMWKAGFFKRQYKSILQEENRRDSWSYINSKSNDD
Sequence of ATP-binding cassette sub-family B member 6 (Homo sapiens) (Q9NP58 whole entry, looked up): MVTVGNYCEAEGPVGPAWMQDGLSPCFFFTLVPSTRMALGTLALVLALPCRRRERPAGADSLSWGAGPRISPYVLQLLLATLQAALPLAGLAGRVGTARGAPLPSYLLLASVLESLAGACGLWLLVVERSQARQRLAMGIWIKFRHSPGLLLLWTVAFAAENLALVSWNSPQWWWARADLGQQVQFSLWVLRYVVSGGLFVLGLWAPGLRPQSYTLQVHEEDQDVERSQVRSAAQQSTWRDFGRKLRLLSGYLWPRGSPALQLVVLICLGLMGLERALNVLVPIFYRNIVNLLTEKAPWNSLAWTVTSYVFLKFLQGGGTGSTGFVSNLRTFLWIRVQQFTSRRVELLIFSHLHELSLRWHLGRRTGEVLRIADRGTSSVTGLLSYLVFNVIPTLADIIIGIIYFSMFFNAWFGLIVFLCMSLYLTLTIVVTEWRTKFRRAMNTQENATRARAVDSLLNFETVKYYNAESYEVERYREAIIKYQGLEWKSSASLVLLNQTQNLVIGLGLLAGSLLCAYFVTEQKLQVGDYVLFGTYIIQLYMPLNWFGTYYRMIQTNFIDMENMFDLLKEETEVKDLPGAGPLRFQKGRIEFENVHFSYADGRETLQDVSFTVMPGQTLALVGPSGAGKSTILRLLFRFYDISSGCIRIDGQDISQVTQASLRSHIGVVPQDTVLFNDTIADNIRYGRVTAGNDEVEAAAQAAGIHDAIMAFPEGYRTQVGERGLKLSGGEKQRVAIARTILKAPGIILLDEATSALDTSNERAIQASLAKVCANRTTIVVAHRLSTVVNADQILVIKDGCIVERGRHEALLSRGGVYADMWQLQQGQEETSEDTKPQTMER

O=C1C2C3C=CC(C4CC34)C2C(=O)N1/N=C/c1ccc(-c2ccc([N+](=O)[O-])cc2)o1 (stereo not given)
57.9%: double positive events [5]
inactive: percent of DMSO control GFP [1] 103% | percent response of DMSO control [2] 101% | GFP response vs DMSO [3] 85.4% | GFP response, % of DMSO [4] 87.7% | vesicle binding response [5] 153% | inhibition [6] -0.43% | superoxide response (% of plate) [7] 95.5% | aptamer binding inhibition [8] 4% | response [9] 25.8% | inhibition [10] 14.3% | response [11] 1.6% | binding (% of control) [12] 102% | efflux inhibition (fraction of control) [13] 0.19 | inhibition [14] 7% | differentiation response [15] 0%

COCCc1ccc(OCC(O)CNC(C)C)cc1 (stereo not given)
68.1%: double positive events [5]
inactive: percent of DMSO control GFP [1] 103% | percent response of DMSO control [2] 98.9% | GFP response vs DMSO [3] 87.4% | GFP response, % of DMSO [4] 97.6% | vesicle binding response [5] 212% | inhibition [6] 7.85% | aptamer binding inhibition [8] -2% | inhibition [10] -6% | response [11] 1.04% | binding (% of control) [12] 105% | efflux inhibition (fraction of control) [13] 0.21 | inhibition [14] 7% | differentiation response [15] 5.13%

CCOc1ccc(C(=O)Nc2ccc(N3CCN(C(C)=O)CC3)cc2)cc1[N+](=O)[O-]
inactive: percent of DMSO control GFP [1] 93% | GFP response vs DMSO [16] 106% | percent response of DMSO control [2] 115% | GFP response vs DMSO [3] 78.7% | vesicle binding response [5] 210% | inhibition [6] 3.55% | superoxide response (% of plate) [7] 100% | aptamer binding inhibition [8] 3% | response [9] -6.75% | inhibition [10] -0.46% | response [11] 0.55% | binding (% of control) [12] 99.4% | efflux inhibition (fraction of control) [13] 0.27 | inhibition [14] 11% | differentiation response [15] -1.64%
68.5%: double positive events [5]

C[C@]12C=CC(=O)C=C1CCC1C3CC[C@](O)(C(=O)CO)[C@@]3(C)CC3OC312 (stereo not given in full)
inactive: percent of DMSO control GFP [1] 102% | percent response of DMSO control [2] 95.8% | GFP response vs DMSO [3] 85.4% | GFP response, % of DMSO [4] 101% | vesicle binding response [5] 298% | inhibition [6] 5.03% | superoxide response (% of plate) [7] 87.7% | aptamer binding inhibition [8] 2% | response [9] 2.49% | inhibition [10] -1.32% | response [11] -0.61% | binding (% of control) [12] 102% | efflux inhibition (fraction of control) [13] 0.22 | differentiation response [15] -13.6%
active: inhibition [14] 113%
76.1%: double positive events [5]

C=CCc1cc(Cl)ccc1OCCOCCN(C)C
60%: double positive events [5]
inactive: percent of DMSO control GFP [1] 103% | percent response of DMSO control [2] 108% | GFP response vs DMSO [3] 75.2% | GFP response, % of DMSO [4] 88.5% | vesicle binding response [5] 144% | inhibition [6] -4.52% | superoxide response (% of plate) [7] 98.8% | aptamer binding inhibition [8] 4% | response [9] 3.31% | inhibition [10] -5.37% | response [11] -5.95% | binding (% of control) [12] 102% | efflux inhibition (fraction of control) [13] -0.17 | inhibition [14] 1% | differentiation response [15] 16.8%

CC[C@H]1OC(=O)[C@H](C)[C@@H](O[C@H]2C[C@@](C)(OC)[C@@H](O)[C@H](C)O2)[C@H](C)[C@@H](O[C@@H]2O[C@H](C)C[C@H](N(C)C)[C@H]2O)[C@](C)(O)C[C@@H](C)[C@@H]2N[C@@H](COCCOC)O[C@H]([C@H]2C)[C@]1(C)O
active: response [11] 32.7%
inactive: percent of DMSO control GFP [1] 95% | GFP response vs DMSO [16] 130% | percent response of DMSO control [2] 95.2% | GFP response vs DMSO [3] 79.2% | vesicle binding response [5] 137% | inhibition [6] 6.46% | superoxide response (% of plate) [7] 106% | aptamer binding inhibition [8] 29% | response [9] -13.2% | inhibition [10] -5.27% | binding (% of control) [12] 103% | efflux inhibition (fraction of control) [13] -0.31 | inhibition [14] 8% | differentiation response [15] -4.91%
63.9%: double positive events [5]

CNCCCN1c2ccccc2CCc2ccccc21
71.5%: double positive events [5]
inactive: percent of DMSO control GFP [1] 93.3% | GFP response vs DMSO [16] 111% | percent response of DMSO control [2] 92.6% | GFP response vs DMSO [3] 78.7% | vesicle binding response [5] 231% | inhibition [6] 16.2% | superoxide response (% of plate) [7] 81.9% | aptamer binding inhibition [8] -1% | inhibition [10] -10.5% | response [11] 0.46% | binding (% of control) [12] 109% | efflux inhibition (fraction of control) [13] -0.38 | inhibition [14] 9% | differentiation response [15] 9.83%

CCCCC[C@H](O)/C=C/[C@@H]1[C@@H](C/C=C\CCCC(=O)OC)[C@@H](O)C[C@H]1O
59.2%: double positive events [5]
inactive: percent of DMSO control GFP [1] 97.4% | GFP response vs DMSO [16] 127% | percent response of DMSO control [2] 99.2% | vesicle binding response [5] 157% | inhibition [6] -30.4% | superoxide response (% of plate) [7] 171% | aptamer binding inhibition [8] 12% | response [9] 4.64% | inhibition [10] -11.2% | response [11] -0.57% | binding (% of control) [12] 116% | efflux inhibition (fraction of control) [13] 0.05 | inhibition [14] 13% | differentiation response [15] 2.46%

Nc1cccc(C(=O)O)c1
63.4%: double positive events [5]
inactive: percent of DMSO control GFP [1] 95.5% | GFP response vs DMSO [16] 116% | percent response of DMSO control [2] 122% | GFP response vs DMSO [3] 79.2% | vesicle binding response [5] 214% | inhibition [6] 10.3% | superoxide response (% of plate) [7] 102% | aptamer binding inhibition [8] 4% | response [9] -6.68% | inhibition [10] -0.66% | response [11] 3.11% | binding (% of control) [12] 102% | efflux inhibition (fraction of control) [13] 0.05 | inhibition [14] 6% | differentiation response [15] -0.82%
